Laboratory results: PubChem BioAssay (NCATS)
Some of the results follow. A call without a number means that no potency is given here. Records with an inconclusive call do not appear. Activity calls are given as the source filed them. The call rests on the fitted dose curve; in most records, active means well fitted cell-killing curve with a large enough effect; inconclusive means small, poorly fitted or top-dose-only effect, or effect the other way; inactive means flat fitted curve, though single readings scatter.

test: Cell viability qHTS assay in S16 Pmp22-F2sN cells - Confirmatory screen (AID 1508641); settings: S16 Schwann cells viability, CellTiter-Glo ATP luminescence, 24 h; series mostly up to 57.5 µM
From the text: Assay Provider: Jim Inglese Ph.D. National Center for Advancing Translational Science, National Institutes of Health, Rockville, MD CMT is a heterogeneous group of neurological disorders that affect approximately 1 in 2,500 people. In particular, the most common form of CMT, CMT1A is genetically linked to the duplication of the PMP22 gene which leads to Schwann cell overexpression, thus manifesting itself as a typical case of dose-sensitive diseases. To identify small molecule compounds that can mediate the expression of PMP22 we developed a phenotypic assay screening strategy by utilizing genome editing techniques to construct Schwann cell lines containing novel reporter technology to monitor the transcriptional or translational regulation of PMP22. For high sensitivity we use a bioluminescent reporter system embedded in the 3' UTR of the PMP22 gene (S16(c9) Pmp22-F2sN) to identify compounds that inhibit gene expression. […] We can further discriminate the effect of all transcriptionally active molecules on PMP22 translation or stability with an assay that incorporates a short NLuc peptide (HiBiT) at the C-terminus of expressed PMP22 (S16(f8) PMP22-HiBiT) allowing alpha complementation and luminescence detection of membrane-associated PMP22 protein. These assays were screened against the NCATS Sytravon Library Collection. Miniaturization of these assays to 1536-well plate format for quantitative high throughput screening (qHTS) yielded rich data sets immediately from the qHTS assay (S16(c9) Pmp22-F2sN), when compared with data from a cell viability assay (Cell TiterGlo) to identify compounds that decreased the output signals through cellular toxicity to streamline the selection process of actives for subsequent characterization using the HiBiT assay (S16(f8) PMP22-HiBiT).
Cell viability assay in S16 Pmp22-F2sN cells PROTOCOL TABLE (format as described by Inglese J, Shamu CE and Guy RK. 2007) SEQUENCE No. (e.g., 1, 2, 3, etc.); PARAMETER (e.g., Cells, Incubation, Reagent, etc.); VALUE and DESCRIPTION. 1. Cells. Add 500-1,000 cells in 4 uL in growth media (DMEM High Glucose, No Phenol Red media + 10% heat-inactivated FBS + 1% Pen/Strep supplemented media) per well into Greiner 1536-well white/solid bottom high base, TC-treated plates. 2. Compounds. Library compounds and controls added at 23nL per well, transferred by Pin Tool. 3. Incubation. Incubate plates at 37C, 5% CO2, 95% RH for 24 h. 4. Reagent. Add 3uL CellTiter-Glo per well of Greiner 1536-well plates. 5. Incubation. Incubate plates at room temperature for 15 min., protect from light. 6. Detector. FLuc luminescence measured using CCD-based camera (Viewlux). NOTES (numbers refer to Sequence numbers above; values are from representative experiments) 6. Luminescence Read: Clear filter; Exposure = 1 sec, Gain = High, Speed = Slow, Binning = 2X REFERENCES: 1. Inglese J, Shamu CE and Guy RK, Reporting data from high throughput screening of small molecule libraries, Nature Chemical Biology, 2007, 3(8): 438-441. doi.org/10.1038/nchembio0807-438 2. Yasgar A, Shinn P, Jadhav A, Auld DS, Michael S, Zheng W, Austin CP, Inglese J and Simeonov A, Compound Management for Quantitative High-Throughput Screening. J. Assoc. Lab. Auto., 2008, 13: 79-89. doi: 10.1016/j.jala.2007.12.004
Potency means the concentration at half of the fitted maximal effect.

Q: With `O=C(c1ccc2c(c1)N(Cc1ccc(F)cc1)C(=O)c1ccccc1S2(=O)=O)N1CCN(c2ccccn2)CC1` as the compound, how does the Potency read?
A: The Potency was “inactive”.

Q: Which Potency does the source give for `CCC1CCCCN1CCCNC(=O)c1cc2c(Cl)nc3ccccc3c2s1` (stereo not drawn) here?
A: Its Potency is “inactive”.

Q: Which Potency does the source give for `Cc1ccc(CCNC(=O)C2CCN(c3nnc(-n4cccc4CNc4ccc(C)cc4)s3)CC2)cc1` here?
A: Its Potency is “inactive”.

Q: Which Potency does the source give for `CC(C)(C)c1ccc(C(=O)NCC(c2ccco2)S(=O)(=O)c2ccc(F)cc2)cc1` (stereo not drawn) here?
A: The Potency was “inactive”.

Q: With `O=S(=O)(c1ccc(Cl)cc1)c1nnn2c1nc(NC1CCCC1)c1sccc12` as the compound, how does the Potency read?
A: The Potency was “inactive”.

Q: Which Potency does the source give for `Cc1ccc(Cn2c(C)c3cnn(CC(=O)NCc4ccccc4)c(=O)c3c2C)cc1` here?
A: The Potency was “inactive”.

Q: For `CCOC(=O)C1CCN(C(=O)CSc2c3c(nc4ccc(Cl)cc24)CCCC3)CC1`, which Potency is on record?
A: The Potency was “inactive”.

Q: For `Cc1cc(OCC(=O)NCC2(N(C)C)CCCCC2)cc(C)c1Cl`, which Potency is on record?
A: Its Potency is “inactive”.

Q: For `COc1cccc(NC(=O)N(Cc2cn(C)c3ccccc23)C2CCCCCC2)c1`, which Potency is on record?
A: The Potency was “inactive”.

Q: Which Potency does the source give for `CCOc1ccc(NC(=O)c2c(NC(=O)Cc3ccccc3)sc3c2CCC(C)C3)cc1` (stereo not drawn) here?
A: The Potency was “inactive”.

Q: Which Potency does the source give for `CCC1=Nc2cc(C(=O)NCCCOC(C)C)ccc2Sc2ccc(C)cc21` here?
A: Its Potency is “inactive”.

Q: With `CCc1ccc(NC(=O)CN2CCSc3ccc(S(=O)(=O)N4CCCC4)cc32)cc1` as the compound, how does the Potency read?
A: The Potency was “inactive”.

Q: Which Potency does the source give for `Cc1ccc(NC(=O)c2nc(S(=O)(=O)Cc3cccc(C)c3)ncc2Cl)cc1` here?
A: The Potency was 30.6 µM (active).

Q: With `O=C(NCCCN1CCN(c2cccc(Cl)c2)CC1)c1nnc(Cc2ccc(F)cc2Cl)o1` as the compound, how does the Potency read?
A: The Potency was “inactive”.

Q: Which Potency does the source give for `CC(=O)N1CCCc2cc(S(=O)(=O)N3CCCC(C(=O)N4CCN(c5cccc(Cl)c5)CC4)C3)ccc21` (stereo not drawn) here?
A: The Potency was 27.3 µM (active).

Q: For `Cc1nnc(SCC(=O)NCc2ccccc2Cl)c2nn(-c3ccccc3)c(C)c12`, which Potency is on record?
A: The Potency was “inactive”.

Q: Which Potency does the source give for `COc1ccc(C2Sc3ccccc3NC3=C2C(=O)c2ccccc23)c(OC)c1OC` (stereo not drawn) here?
A: Its Potency is “inactive”.

Q: With `COc1ccc(CCNC(=O)c2cc(=O)c3c(C)cc(C)cc3o2)cc1OC` as the compound, how does the Potency read?
A: The Potency was “inactive”.

Q: Which Potency does the source give for `CCOCCCNC(=O)c1c(NC(=O)c2nc(SC)ncc2Cl)sc2c1CCCC2` here?
A: The Potency was “inactive”.

Q: With `Cc1ccc(C)n1-c1nnc(N2CCC(C(=O)NCc3ccccc3Cl)CC2)s1` as the compound, how does the Potency read?
A: Its Potency is “inactive”.

Q: Which Potency does the source give for `Cc1ccccc1CNC(=O)CSc1nnc(C)c2c(C)n(-c3ccccc3)nc12` here?
A: The Potency was “inactive”.

Q: For `Cc1ccc(OCCSc2nc3ccc(NC(=O)COc4ccc(C)cc4)cc3s2)cc1`, which Potency is on record?
A: The Potency was “inactive”.

Q: Which Potency does the source give for `CCOC(=O)c1ccc(N2C(=O)c3n[nH]c(C)c3C2c2ccc(O)c(OC)c2)cc1` (stereo not drawn) here?
A: The Potency was “inactive”.

Q: With `Cc1cccc(Nc2cc(C)nc(-n3nc(C)cc3C)n2)c1` as the compound, how does the Potency read?
A: Its Potency is “inactive”.

Q: Which Potency does the source give for `COc1ccccc1Nc1c2c(nc3ccc(NC(=O)/C=C/c4cc(OC)c(OC)c(OC)c4)cc13)CCCC2` here?
A: Its Potency is 17.2 µM (active).

Q: For `CCOC(=O)c1c(C)[nH]c(CCC(=O)NCCCN2CCN(c3cc(C)ccc3C)CC2)c1C`, which Potency is on record?
A: Its Potency is 30.6 µM (active).

Q: Which Potency does the source give for `COc1cccc(NC(=O)CSC2=Nc3ccccc3C3=NC(CC(=O)NC4CCCCC4)C(=O)N23)c1` (stereo not drawn) here?
A: Its Potency is “inactive”.

Q: Which Potency does the source give for `Cc1cc(F)ccc1NS(=O)(=O)c1ccc(-n2cccn2)cc1` here?
A: The Potency was “inactive”.

Q: For `COc1ccc(-c2onc(C)c2C)cc1S(=O)(=O)NCC1CCN(Cc2cccc(F)c2)CC1`, which Potency is on record?
A: Its Potency is “inactive”.

Q: With `Cc1sc(C2C(C#N)=C(N)N(c3cccc(Cl)c3)C3=C2C(=O)CCC3)cc1CN1CCOCC1` (stereo not drawn) as the compound, how does the Potency read?
A: Its Potency is “inactive”.

Q: For `CCCS(=O)(=O)c1ncc(Cl)c(C(=O)Nc2scc(-c3ccccc3)c2C(=O)OCC)n1`, which Potency is on record?
A: Its Potency is 27.3 µM (active).

Q: For `CCCn1c(=N)c(C(=O)NCc2ccccc2)cc2c(=O)n3cccc(C)c3nc21`, which Potency is on record?
A: Its Potency is “inactive”.

Q: For `O=C(c1ccc(C(F)(F)F)cc1)N1CCC(c2nc(-c3ccc(S(=O)(=O)N4CCCC4)cc3)no2)CC1`, which Potency is on record?
A: The Potency was “inactive”.
